Assay results: PubChem BioAssay (EPA / NIEHS)
Calls of active or inactive are those of the source. The calls were made as follows: active = hit-call score of the fitted dose curve at least 0.9, where 1 is the maximum; inactive = score below 0.9.

Read-out: Peroxisomal acyl-coenzyme A oxidase 1 (ACOX1) gene, ACOX1 (gene 51)
Assay: LTEA_HepaRG_ACOX1: Life Technologies and Expression Analysis (LTEA) Assay for Peroxisomal acyl-coenzyme A oxidase 1 (ACOX1) gene using HepaRG (AID 2283467)
Settings: mRNA level, 48 h; actives raise or lower the signal
Description: LTEA_HepaRG is a cell based, multiplexed-readout assay that uses HepaRG, a human liver cell line, with measurements taken at 48 hours after chemical dosing on a 96-well plate.LTEA_HepaRG_ACOX1 is one of 102 assay component(s) measured in the LTEA HepaRG cell culture assay. It is a marker of Steatosis.Data from the assay component LTEA_HepaRG_ACOX1 was analyzed into 1 endpoint. This assay endpoint, LTEA_HepaRG_ACOX1, was analyzed with bidirectional fitting relative to DMSO as the negative control and baseline of activity. Using a type of inducible reporter, measures of mRNA induction for gain or loss-of-signal activity can be used to understand regulation of transcription factor activity. To generalize the intended target to other relatable targets, this assay endpoint is annotated to the oxidase intended target family, where the subfamily is steatosis.
A total of 1060 chemcials from the ToxCast library were tested in eight-point concentration-response experiments. Cell culture and cytotoxicity assays were conducted at Thermo Fisher Scientific's Custom Services facility (Madison, WI). A single lot of human HepaRG cells (Thermo Fisher Scientific, Frederick, MD) was used for the cell culture experiments. 96-well format collagen type I coated plates of human HepaRG cells were prepared using established methods. Briefly, cryopreserved HepaRG cells were thawed, plated at a density of approximately 100,000 cells/well in HepaRG Thaw, Plate, and General Purpose media (HPRG770, Thermo Fisher Scientific), and incubated for 48 hours. 0.5% DMSO was selected as vehicle control to balance the requisite need of DMSO in HepaRG cultures to maintain differentiation (for example, baseline metabolism, proportions of hepatocytes vs. cholangiocytes), while enabling further hepatic receptor pathway activation (for example, PXR and CAR) in response to chemical exposure. 48 hours after plating, the culture medium was replaced with HepaRG Serum-Free Incudtion Media. Cells were exposed to each test chemical in duplicate and maintained in CO2 incubators for another 48 hours. Chemical plates were thawed to room temperature and 200x concentrations of treatment groups were prepared. 8-point conentration-reponse curves were made with the highest exposure at 100 uM, followed by half-log dilutions, all in 0.5% DMSO. Each test plate contained variouse controls, induction positive controls (1mM phenobarbital), cytotoxicity positive controls ([…] aflatoxin B1), vehicle controls (0.5% DMSO), and total lysis controls (0.5% DMSO). Cell morphology images were taken using an Essen IncuCyte FLR automated microscope, with six 96-well plates imaged in about 24 minutes. Images were captured and exported and JPEG files. Spent culture media was transfered to black-well plates for the LDH assay, and remaining media was sorted at -80 C for later use. Cells were treated with RLT buffer and frozen until shipped for gene expression analysis. Total RNA was isolated from the cell suspension in 75 uL of Buffer RLT (Qiagen, Germantown, MD 20874) by Quintiles/Expression Analysis (Durham, NC) using a custom isolation procedure. Total RNA from each plate well was transferred to a preamplification plate. Fluidigm's 96.96 Dynamic ArrayTM (Fluidigm, Amsterdam, the Netherlands) technology was used for gene expression analyses by quantitative reverse transcription polymerase chain reaction (qRT-PCR, performed by Quintiles/Expression Analysis, Durham, NC)89. Standard TaqManTM Assays (Applied Biosystems/ThermoFisher Scientific, Foster City, CA) were used to assess the expression of 93 genes selected based on their selectivity and sensitivity to important hepatic receptors known to be modulated by environmental chemicals; importance in human hepatocyte functionality; and hepatotoxicity. […]

| SMILES | outcome | AC50 |
| --- | --- | --- |
| O=C(NO)C1(NS(=O)(=O)c2ccc(Oc3ccc(F)cc3)cc2)CCOCC1 | inactive | – |
| OCCOCCOCCO | inactive | – |
| CCOc1ccc2[nH]cc(C(=O)NCc3ccccc3)c(=O)c2n1 | inactive | – |
| OC[C@H]1O[C@@](CO)(O[C@H]2O[C@H](CO)[C@@H](O)[C@H](O)[C@H]2O)[C@@H](O)[C@@H]1O | inactive | – |
| O=C1CN(N=Cc2ccc([N+](=O)[O-])o2)C(=O)N1 | inactive | – |
| Cc1ncc([C@@H](CCCCCCc2ccc3c(n2)NCCC3)CC(=O)O)cn1 | inactive | – |
| CCCCCCOC(=O)CC(CC(=O)OCCCCCC)(OC(=O)CCC)C(=O)OCCCCCC | inactive | – |
| CCCc1ccccc1 | inactive | – |
| CCCCCCCC1CCC(=O)O1 (stereo not given) | inactive | – |
| CCOC(N)=O | inactive | – |
| NC(N)=O | inactive | – |
| Cc1ccc(S(=O)(=O)NC(=O)NN2CCCCCC2)cc1 | inactive | – |
| CC(C)CCCCCCOC(=O)C1CCCCC1C(=O)OCCCCCCC(C)C (stereo not given) | inactive | – |
| c1ccc2c(c1)-c1cccc3c1c-2cc1ccccc13 | – | 15.9 µM (active) |
| Cn1cc[nH]c1=S | inactive | – |
| c1ccc2cc3ccccc3cc2c1 | inactive | – |
| CC(C)CC(C)O (stereo not given) | inactive | – |
| CC[C@H](C)C(=O)O[C@H]1C[C@H](O)C=C2C=C[C@H](C)[C@H](CC[C@@H](O)C[C@@H](O)CC(=O)O)[C@H]21 | inactive | – |
| CC(C)C(=O)Nc1ccc([N+](=O)[O-])c(C(F)(F)F)c1 | – | 72.4 µM (active) |
| CCCCCCCCCCCCCCO | inactive | – |

| SMILES | outcome | AC50 |
| --- | --- | --- |
| Cc1nc(-c2ccccn2)ncc1C(=O)Nn1cc(C)c2cc(F)ccc21 | inactive | – |
| C[C@]12C=CC(=O)C=C1CC[C@H]1[C@@H]3C[C@@H](O)[C@](O)(C(=O)CO)[C@@]3(C)C[C@H](O)[C@@]12F | inactive | – |
| CCCCCCCC/C=C\CCCCCCCC(=O)OC[C@@H](O)[C@H]1OC[C@H](O)[C@H]1O | inactive | – |
| CCCCCOC(C)=O | inactive | – |
| Nc1ccn([C@@H]2O[C@H](CO)[C@@H](O)[C@@H]2O)c(=O)n1 | inactive | – |
| NC(=O)N(O)[C@@H]1COc2cc(OCc3ccccc3)ccc21 | inactive | – |
| CCCCCCCCCC | inactive | – |
| c1ccc(C(O[C@@H]2CCCN(CCc3ccc4c(c3)OCO4)C2)c2ccccc2)cc1 | – | 75.9 µM (active) |
| NNC(=O)c1ccncc1 | inactive | – |
| O=C(O)c1cccc(C(=O)O)c1 | inactive | – |
| c1ccc2ncccc2c1 | inactive | – |
| C[C@@H](Oc1ccc(CNC(=O)c2cccnc2Oc2ccc3c(c2)OCO3)c(F)c1)C(=O)O | inactive | – |
| CCN(CC)C(=S)SSC(=S)N(CC)CC | inactive | – |
| CCc1cccc(CC)c1N | inactive | – |
| COCc1nnc(-c2ccc[n+]([O-])c2)n1-c1c(Cl)c(Cl)cc2[nH]c(=O)c(=O)[nH]c12 | inactive | – |
| O=c1[nH]cnc2c1ncn2[C@H]1CC[C@@H](CO)O1 | inactive | – |
| OC(Cn1cncn1)(Cn1cncn1)c1ccc(F)cc1F | inactive | – |
| CCc1ccc(O)c(C(C)(C)C)c1 | inactive | – |
| C=CCc1cc(S(=O)(=O)c2ccc(O)c(CC=C)c2)ccc1O | – | 79.8 µM (active) |
| CCn1nc(C)c2c1C(=O)NCC(c1ccc(O)cc1)=N2 | inactive | – |
